Measurements from the supplement of paper PMC10849652.
Targets with a hit are over-represented here; the source holds about 7,900 in all. About 0.6% of all pairs of compound and target were hits.

Legend:
Assay in all cases: log2 fold change, soluble protein after heating vs DMSO (PISA); higher = thermal stabilisation; K562 cells, 10 uM, 30 min; active = over 0.2 and 3.5 SD of the protein, either way, in both replicates (recomputed)
[1] = compound: COC1=CC=C(C=C1)CN2C=CC3=C2C=C(C=C3)C(=O)NO
Summary of the method: (§1)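 Soluble protein was quantified by TMTpro 16plex LC-MS/MS after channel sums were equalised. It was obtained as the supernatant after 21,000xg for 90 min from pooled aliquots of K562 cells (2×10^6 cells/mL, 10 μM compound, 30 min) heated for 3 min across 48°C-58°C and extracted in PBS with 0.5% NP-40 at 4°C. Thermal stability values are relative to control samples and come from duplicates. They are given as log2 fold changes.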

filanesib = compound: CON(C)C(=O)N1N=C(c2cc(F)ccc2F)S[C@@]1(CCCN)c1ccccc1 [filanesib]
Summary of the method: as §1

zotarolimus = compound: CO[C@H]1C[C@@H]2CC[C@@H](C)[C@@](O)(O2)C(=O)C(=O)N2CCCC[C@H]2C(=O)O[C@H]([C@H](C)C[C@@H]2CC[C@H](n3cnnn3)[C@H](OC)C2)CC(=O)[C@H](C)/C=C(\C)[C@@H](O)[C@@H](OC)C(=O)[C@H](C)C[C@H](C)/C=C/C=C/C=C/1C [zotarolimus]
Summary of the method: as §1

idasanutlin = compound: COc1cc(C(=O)O)ccc1NC(=O)[C@@H]1N[C@@H](CC(C)(C)C)[C@](C#N)(c2ccc(Cl)cc2F)[C@H]1c1cccc(Cl)c1F [idasanutlin]
Summary of the method: as §1

alisertib = compound: COc1cc(Nc2ncc3c(n2)-c2ccc(Cl)cc2C(c2c(F)cccc2OC)=NC3)ccc1C(=O)O [alisertib]
Summary of the method: as §1

[2] = compound: COc1cc2nc(-c3cc(F)ccc3O)nc(N[C@@H]3CNC[C@H]3C(C)(C)O)c2cc1OC
Summary of the method: as §1

gefitinib = compound: COc1cc2ncnc(Nc3ccc(F)c(Cl)c3)c2cc1OCCCN1CCOCC1 [gefitinib]
Summary of the method: as §1

[3] = compound: COc1cccc2cc(-c3nc([C@H]4CC[C@H](C(=O)O)CC4)n4ncnc(N)c34)[nH]c12
Summary of the method: as §1

lapatinib = compound: CS(=O)(=O)CCNCc1ccc(-c2ccc3ncnc(Nc4ccc(OCc5cccc(F)c5)c(Cl)c4)c3c2)o1 [lapatinib]
Summary of the method: as §1

pictilisib = compound: CS(=O)(=O)N1CCN(Cc2cc3nc(-c4cccc5[nH]ncc45)nc(N4CCOCC4)c3s2)CC1 [pictilisib]
Summary of the method: as §1

[4] = compound: CS(=O)(=O)c1ccc(-c2cnc(N)c(C(=O)Nc3ccccc3)n2)cc1
Summary of the method: as §1

crizotinib = compound: C[C@@H](Oc1cc(-c2cnn(C3CCNCC3)c2)cnc1N)c1c(Cl)ccc(F)c1Cl [crizotinib]
Summary of the method: as §1

[5] = compound: C[C@@H]1COCCN1C2=NC(=NC(=C2)C3(CC3)S(=O)(=O)C)C4=C5C=CNC5=CC=C4
Summary of the method: as §1

[6] = compound: C[C@H](C1=CC=C(C=C1)C(=O)NC2=C3C=CNC3=NC=C2)N
Summary of the method: as §1

duvelisib = compound: C[C@H](Nc1ncnc2nc[nH]c12)c1cc2cccc(Cl)c2c(=O)n1-c1ccccc1 [duvelisib]
Summary of the method: as §1

gandotinib = compound: Cc1cc(Nc2cc(CN3CCOCC3)c3nc(C)c(Cc4ccc(Cl)cc4F)n3n2)n[nH]1 [gandotinib]
Summary of the method: as §1

tozasertib = compound: Cc1cc(Nc2cc(N3CCN(C)CC3)nc(Sc3ccc(NC(=O)C4CC4)cc3)n2)n[nH]1 [tozasertib]
Summary of the method: as §1

[7] = compound: Cc1cc(SCc2sc(-c3ccc(C(F)(F)F)cc3)nc2C)ccc1OCC(=O)O
Summary of the method: as §1

doramapimod = compound: Cc1ccc(-n2nc(C(C)(C)C)cc2NC(=O)Nc2ccc(OCCN3CCOCC3)c3ccccc23)cc1 [doramapimod]
Summary of the method: as §1

ispinesib = compound: Cc1ccc(C(=O)N(CCCN)[C@@H](c2nc3cc(Cl)ccc3c(=O)n2Cc2ccccc2)C(C)C)cc1 [ispinesib]
Summary of the method: as §1

Measured: log2 fold change

TEX264 (UniProt Q9Y6I9)
UniProt Q9Y6I9, sequence (Q9Y6I9 whole entry, looked up): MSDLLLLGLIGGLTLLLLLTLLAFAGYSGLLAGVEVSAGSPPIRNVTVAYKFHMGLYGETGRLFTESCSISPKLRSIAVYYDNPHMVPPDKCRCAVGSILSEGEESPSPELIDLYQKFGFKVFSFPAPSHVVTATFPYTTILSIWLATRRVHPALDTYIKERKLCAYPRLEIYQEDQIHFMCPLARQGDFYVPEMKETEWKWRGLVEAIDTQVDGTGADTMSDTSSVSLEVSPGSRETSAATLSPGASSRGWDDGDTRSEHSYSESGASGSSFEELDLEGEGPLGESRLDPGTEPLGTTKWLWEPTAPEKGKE
inactive: [1] 0.07 | filanesib -0.169 | zotarolimus 0.059 | idasanutlin -0.076 | alisertib -0.042 | [2] 0.163 | gefitinib 0.164 | [3] -0.046 | lapatinib 0.421 | pictilisib 0.321 | [4] 0.361 | crizotinib 0.079 | [5] 0.064 | [6] 0.176 | duvelisib 0.037 | gandotinib -0.059 | tozasertib 0.113 | [7] -0.028 | doramapimod 0.039 | ispinesib -0.016

SLC4A2 (UniProt P04920)
UniProt P04920, sequence (P04920 whole entry, looked up): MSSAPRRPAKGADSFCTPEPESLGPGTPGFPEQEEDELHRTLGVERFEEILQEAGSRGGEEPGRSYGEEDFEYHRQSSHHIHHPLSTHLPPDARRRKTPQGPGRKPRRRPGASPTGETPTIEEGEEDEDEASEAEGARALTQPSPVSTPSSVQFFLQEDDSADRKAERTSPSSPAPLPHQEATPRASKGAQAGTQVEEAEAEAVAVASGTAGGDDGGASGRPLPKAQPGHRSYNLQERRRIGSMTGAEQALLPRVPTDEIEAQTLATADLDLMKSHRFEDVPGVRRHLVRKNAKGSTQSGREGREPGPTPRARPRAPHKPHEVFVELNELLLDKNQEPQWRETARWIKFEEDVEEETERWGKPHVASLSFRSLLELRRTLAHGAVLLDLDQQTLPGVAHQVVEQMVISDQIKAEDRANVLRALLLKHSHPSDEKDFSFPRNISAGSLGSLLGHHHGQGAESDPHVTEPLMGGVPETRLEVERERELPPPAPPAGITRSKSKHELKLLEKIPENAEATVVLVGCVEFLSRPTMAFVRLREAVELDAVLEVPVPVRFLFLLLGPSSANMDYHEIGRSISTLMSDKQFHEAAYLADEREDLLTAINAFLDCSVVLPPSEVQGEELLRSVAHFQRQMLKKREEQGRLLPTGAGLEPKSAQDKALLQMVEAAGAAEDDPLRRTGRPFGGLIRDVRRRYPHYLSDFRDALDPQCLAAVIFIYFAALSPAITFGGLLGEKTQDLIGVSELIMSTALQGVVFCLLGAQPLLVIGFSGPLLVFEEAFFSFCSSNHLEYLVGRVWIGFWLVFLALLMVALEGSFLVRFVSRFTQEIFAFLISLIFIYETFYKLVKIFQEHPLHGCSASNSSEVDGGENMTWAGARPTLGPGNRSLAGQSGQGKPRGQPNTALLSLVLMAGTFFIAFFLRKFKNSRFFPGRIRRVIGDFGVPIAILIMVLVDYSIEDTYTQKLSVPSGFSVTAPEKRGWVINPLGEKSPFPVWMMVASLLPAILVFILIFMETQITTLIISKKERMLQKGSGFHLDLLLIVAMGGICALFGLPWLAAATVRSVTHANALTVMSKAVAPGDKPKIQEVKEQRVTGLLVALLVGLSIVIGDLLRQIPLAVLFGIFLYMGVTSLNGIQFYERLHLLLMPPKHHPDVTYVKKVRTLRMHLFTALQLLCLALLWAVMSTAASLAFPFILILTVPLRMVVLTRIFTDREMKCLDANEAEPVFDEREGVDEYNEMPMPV
inactive: [1] -0.088 | filanesib -0.041 | zotarolimus 0 | idasanutlin -0.002 | alisertib -0.016 | [2] 0.051 | gefitinib -0.081 | [3] -0.003 | lapatinib -0.023 | pictilisib 0.128 | [4] 0.114 | crizotinib -0.053 | [5] 0.013 | [6] 0.126 | duvelisib -0.015 | gandotinib -0.075 | tozasertib -0.069 | [7] -0.058 | doramapimod 0.07 | ispinesib -0.099

SPTBN1 (UniProt Q01082)
inactive: [1] -0.037 | filanesib 0.102 | zotarolimus 0.045 | idasanutlin 0.053 | alisertib -0.073 | [2] 0.02 | gefitinib 0.084 | [3] -0.076 | lapatinib 0.031 | pictilisib 0.007 | [4] 0.018 | crizotinib 0.042 | [5] 0.008 | [6] 0.039 | duvelisib 0.016 | gandotinib -0.039 | tozasertib 0.046 | [7] 0.094 | doramapimod 0.021 | ispinesib 0.03

TIMM10 (UniProt P62072)
UniProt P62072, sequence (P62072 whole entry, looked up): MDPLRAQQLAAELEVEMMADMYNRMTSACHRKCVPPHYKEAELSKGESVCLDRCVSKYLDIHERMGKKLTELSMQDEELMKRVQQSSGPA
inactive: [1] -0.043 | filanesib -0.038 | zotarolimus -0.023 | idasanutlin -0.019 | alisertib 0.01 | [2] -0.12 | gefitinib 0.015 | [3] 0.03 | lapatinib -0.026 | pictilisib 0.008 | [4] -0.035 | crizotinib 0.051 | [5] 0.099 | [6] -0.006 | duvelisib 0.105 | gandotinib 0.052 | tozasertib 0.053 | [7] 0.027 | doramapimod 0.021 | ispinesib 0.103

SRPRB (UniProt Q9Y5M8)
inactive: [1] 0.133 | filanesib -0.076 | zotarolimus 0.018 | idasanutlin -0.11 | alisertib -0.021 | [2] 0.136 | gefitinib -0.001 | [3] -0.03 | lapatinib 0.048 | pictilisib -0.022 | [4] -0.006 | crizotinib 0.01 | [5] 0.059 | [6] -0.042 | duvelisib 0.012 | gandotinib 0.055 | tozasertib -0.017 | [7] 0.083 | doramapimod -0.026 | ispinesib 0.055

STK26 (UniProt Q9P289)
UniProt Q9P289, sequence (Q9P289 whole entry, looked up): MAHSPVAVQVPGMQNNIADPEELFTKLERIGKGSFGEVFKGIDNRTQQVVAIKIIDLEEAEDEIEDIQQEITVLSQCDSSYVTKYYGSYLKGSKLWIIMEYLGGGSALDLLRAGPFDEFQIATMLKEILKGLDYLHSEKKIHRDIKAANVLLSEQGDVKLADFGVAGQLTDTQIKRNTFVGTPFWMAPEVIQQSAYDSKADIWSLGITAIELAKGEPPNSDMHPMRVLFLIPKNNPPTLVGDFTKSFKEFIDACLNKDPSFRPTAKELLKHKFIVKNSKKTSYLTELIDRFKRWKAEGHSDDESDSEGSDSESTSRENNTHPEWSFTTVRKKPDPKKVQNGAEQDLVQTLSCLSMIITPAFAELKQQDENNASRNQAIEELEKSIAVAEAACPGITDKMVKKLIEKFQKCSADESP
active: crizotinib -0.308
inactive: [1] 0.018 | filanesib -0.147 | zotarolimus -0.03 | idasanutlin 0.045 | alisertib -0.059 | [2] 0.069 | gefitinib -0.037 | [3] 0.009 | lapatinib 0.019 | pictilisib -0.105 | [4] -0.019 | [5] 0.123 | [6] 0.049 | duvelisib -0.01 | gandotinib -0.061 | tozasertib -0.11 | [7] -0.01 | doramapimod -0.034 | ispinesib -0.146

TBCD (UniProt Q9BTW9)
inactive: [1] -0.017 | filanesib -0.063 | zotarolimus 0.049 | idasanutlin -0.091 | alisertib -0.078 | [2] -0.006 | gefitinib 0.022 | [3] 0.023 | lapatinib -0.024 | pictilisib 0.04 | [4] -0.069 | crizotinib 0.001 | [5] 0.061 | [6] -0.034 | duvelisib 0.058 | gandotinib -0.104 | tozasertib 0.041 | [7] 0.009 | doramapimod 0.004 | ispinesib -0.032

SRSF6 (UniProt Q13247)
UniProt Q13247, sequence (Q13247 whole entry, looked up): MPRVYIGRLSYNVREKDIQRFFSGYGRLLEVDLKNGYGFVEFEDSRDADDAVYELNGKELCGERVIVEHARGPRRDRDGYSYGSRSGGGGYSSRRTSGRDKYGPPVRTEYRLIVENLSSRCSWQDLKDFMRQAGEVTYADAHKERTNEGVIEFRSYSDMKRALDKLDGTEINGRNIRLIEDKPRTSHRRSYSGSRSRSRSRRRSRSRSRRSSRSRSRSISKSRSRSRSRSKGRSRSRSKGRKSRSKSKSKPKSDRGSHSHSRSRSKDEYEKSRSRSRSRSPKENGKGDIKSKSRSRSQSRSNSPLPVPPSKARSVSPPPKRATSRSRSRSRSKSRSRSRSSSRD
inactive: [1] -0.209 | filanesib 0.218 | zotarolimus -0.118 | idasanutlin 0.375 | alisertib -0.105 | [2] -0.134 | gefitinib 0.033 | [3] -0.032 | lapatinib 0.163 | pictilisib -0.473 | [4] -0.021 | crizotinib -0.09 | [5] -0.195 | [6] 0.03 | duvelisib -0.085 | gandotinib -0.043 | tozasertib -0.08 | [7] 0.059 | doramapimod -0.047

SUGP1 (UniProt Q8IWZ8)
inactive: [1] 0.027 | filanesib -0.01 | zotarolimus 0 | idasanutlin 0.026 | alisertib -0.038 | [2] -0.007 | gefitinib 0.055 | [3] -0.02 | lapatinib -0.046 | pictilisib 0.032 | [4] 0.021 | crizotinib -0.001 | [5] 0.015 | [6] -0.064 | duvelisib -0.024 | gandotinib -0.077 | tozasertib 0.042 | [7] 0.09 | doramapimod -0.033 | ispinesib 0.019

TFRC (UniProt P02786)
UniProt P02786, sequence (P02786 whole entry, looked up): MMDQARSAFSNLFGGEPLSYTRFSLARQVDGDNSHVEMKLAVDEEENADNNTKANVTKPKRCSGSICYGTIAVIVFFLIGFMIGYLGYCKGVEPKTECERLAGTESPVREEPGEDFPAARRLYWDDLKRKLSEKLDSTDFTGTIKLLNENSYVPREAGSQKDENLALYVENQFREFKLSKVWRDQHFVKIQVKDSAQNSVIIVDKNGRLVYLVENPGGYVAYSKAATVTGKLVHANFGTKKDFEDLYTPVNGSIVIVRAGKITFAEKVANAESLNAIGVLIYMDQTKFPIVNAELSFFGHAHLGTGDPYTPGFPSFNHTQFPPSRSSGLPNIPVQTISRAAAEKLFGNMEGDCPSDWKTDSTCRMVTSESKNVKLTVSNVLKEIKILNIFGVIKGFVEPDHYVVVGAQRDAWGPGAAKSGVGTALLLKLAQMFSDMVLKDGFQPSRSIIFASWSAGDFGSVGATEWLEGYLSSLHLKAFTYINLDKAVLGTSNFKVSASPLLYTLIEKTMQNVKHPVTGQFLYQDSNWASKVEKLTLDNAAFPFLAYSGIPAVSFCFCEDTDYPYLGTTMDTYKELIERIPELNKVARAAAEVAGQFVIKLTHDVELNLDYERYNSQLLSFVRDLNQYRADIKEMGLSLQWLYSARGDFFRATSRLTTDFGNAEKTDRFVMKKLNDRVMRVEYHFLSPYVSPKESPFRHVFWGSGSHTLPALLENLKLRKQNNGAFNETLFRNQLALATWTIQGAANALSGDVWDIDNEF
inactive: [1] 0.009 | filanesib -0.013 | zotarolimus -0.041 | idasanutlin -0.027 | alisertib -0.05 | [2] 0.017 | gefitinib 0.004 | [3] 0.063 | lapatinib -0.03 | pictilisib 0.048 | [4] 0.026 | [5] 0.012 | [6] -0.018 | duvelisib 0.047 | gandotinib -0.011 | tozasertib -0.01 | [7] -0.023 | doramapimod -0.012 | ispinesib -0.059
active: crizotinib -0.283

STX7 (UniProt O15400)
UniProt O15400, sequence (O15400 whole entry, looked up): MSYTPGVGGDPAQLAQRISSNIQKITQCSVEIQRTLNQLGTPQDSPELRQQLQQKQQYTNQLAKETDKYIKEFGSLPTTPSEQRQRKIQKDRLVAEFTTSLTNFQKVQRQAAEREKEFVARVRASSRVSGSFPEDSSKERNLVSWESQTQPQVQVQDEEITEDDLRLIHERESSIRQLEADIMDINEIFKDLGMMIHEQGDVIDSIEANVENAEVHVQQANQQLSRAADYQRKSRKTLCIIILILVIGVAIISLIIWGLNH
inactive: [1] 0.065 | filanesib -0.071 | zotarolimus 0.027 | idasanutlin -0.023 | alisertib -0.048 | [2] 0.013 | gefitinib -0.01 | [3] 0.045 | lapatinib -0.002 | pictilisib -0.118 | [4] 0 | crizotinib -0.187 | [5] 0.015 | [6] -0.042 | duvelisib -0.023 | gandotinib -0.18 | tozasertib -0.021 | [7] -0.055 | doramapimod 0.04
active: ispinesib -0.246

STAT5A (UniProt P42229)
UniProt P42229, sequence (P42229 whole entry, looked up): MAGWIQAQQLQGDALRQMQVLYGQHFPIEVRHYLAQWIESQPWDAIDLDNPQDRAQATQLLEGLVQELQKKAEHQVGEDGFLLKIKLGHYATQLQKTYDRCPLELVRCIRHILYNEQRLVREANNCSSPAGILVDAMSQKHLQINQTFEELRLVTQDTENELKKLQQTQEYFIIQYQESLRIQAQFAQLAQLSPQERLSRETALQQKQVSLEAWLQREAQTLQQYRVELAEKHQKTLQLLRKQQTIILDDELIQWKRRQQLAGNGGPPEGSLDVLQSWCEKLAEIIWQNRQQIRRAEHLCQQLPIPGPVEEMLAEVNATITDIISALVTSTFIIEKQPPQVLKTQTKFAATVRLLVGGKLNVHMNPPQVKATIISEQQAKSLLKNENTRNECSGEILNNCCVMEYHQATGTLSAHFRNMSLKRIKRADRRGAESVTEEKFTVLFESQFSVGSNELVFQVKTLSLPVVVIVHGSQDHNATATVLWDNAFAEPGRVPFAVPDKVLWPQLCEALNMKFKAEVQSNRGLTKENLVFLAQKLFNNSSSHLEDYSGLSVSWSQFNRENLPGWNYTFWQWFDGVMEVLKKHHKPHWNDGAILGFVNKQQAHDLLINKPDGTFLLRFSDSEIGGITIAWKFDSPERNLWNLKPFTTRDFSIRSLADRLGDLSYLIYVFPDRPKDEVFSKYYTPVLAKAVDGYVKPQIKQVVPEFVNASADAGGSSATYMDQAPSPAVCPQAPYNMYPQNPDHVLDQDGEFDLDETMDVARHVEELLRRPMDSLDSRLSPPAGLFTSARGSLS
inactive: [1] 0.034 | filanesib 0.018 | zotarolimus 0.094 | idasanutlin 0.032 | alisertib -0.056 | [2] 0.009 | gefitinib 0.047 | [3] -0.128 | lapatinib 0 | pictilisib -0.096 | [4] 0.02 | crizotinib -0.002 | [5] 0.08 | [6] -0.036 | duvelisib 0.019 | gandotinib -0.033 | tozasertib 0.119 | [7] 0.14 | doramapimod -0.047 | ispinesib 0.275

TIMM21 (UniProt Q9BVV7)
UniProt Q9BVV7, sequence (Q9BVV7 whole entry, looked up): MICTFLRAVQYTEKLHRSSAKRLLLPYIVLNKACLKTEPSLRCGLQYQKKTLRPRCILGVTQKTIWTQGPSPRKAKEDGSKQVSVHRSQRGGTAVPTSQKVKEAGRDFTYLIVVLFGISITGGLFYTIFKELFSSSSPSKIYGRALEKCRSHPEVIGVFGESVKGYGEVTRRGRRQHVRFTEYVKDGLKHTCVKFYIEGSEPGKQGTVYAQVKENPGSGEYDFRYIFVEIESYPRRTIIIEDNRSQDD
inactive: [1] -0.038 | filanesib -0.171 | zotarolimus 0.03 | idasanutlin -0.078 | alisertib 0.054 | [2] -0.205 | gefitinib -0.006 | [3] 0.01 | lapatinib -0.008 | pictilisib 0.055 | [4] 0.02 | crizotinib -0.01 | [5] 0.042 | [6] -0.029 | duvelisib 0.009 | gandotinib 0.04 | tozasertib 0.017 | [7] 0.033 | doramapimod 0.02 | ispinesib -0.229

SMAP2 (UniProt Q8WU79)
UniProt Q8WU79, sequence (Q8WU79 whole entry, looked up): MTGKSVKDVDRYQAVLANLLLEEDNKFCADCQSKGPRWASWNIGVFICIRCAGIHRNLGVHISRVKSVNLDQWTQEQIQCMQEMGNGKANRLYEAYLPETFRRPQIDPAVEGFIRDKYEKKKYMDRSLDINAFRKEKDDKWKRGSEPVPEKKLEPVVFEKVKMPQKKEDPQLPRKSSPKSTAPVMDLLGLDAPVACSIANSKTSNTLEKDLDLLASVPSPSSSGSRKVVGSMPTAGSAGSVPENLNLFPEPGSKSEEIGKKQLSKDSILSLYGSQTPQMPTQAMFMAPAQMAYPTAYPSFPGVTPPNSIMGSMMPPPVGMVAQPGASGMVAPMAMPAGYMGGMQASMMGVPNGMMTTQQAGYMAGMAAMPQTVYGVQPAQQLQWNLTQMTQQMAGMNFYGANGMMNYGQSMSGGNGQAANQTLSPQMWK
inactive: [1] -0.029 | filanesib 0.048 | zotarolimus 0.045 | idasanutlin -0.039 | alisertib 0.11 | gefitinib 0.043 | [3] -0.072 | lapatinib -0.009 | pictilisib -0.015 | [4] 0.04 | crizotinib 0.097 | [5] 0.015 | [6] 0.04 | duvelisib 0.02 | gandotinib -0.011 | tozasertib 0.058 | [7] 0.096 | doramapimod -0.047 | ispinesib -0.006
active: [2] 0.247

SSRP1 (UniProt Q08945)
inactive: [1] 0.118 | filanesib 0.023 | zotarolimus 0.036 | idasanutlin -0.005 | alisertib -0.037 | [2] -0.05 | gefitinib 0.028 | [3] -0.014 | lapatinib 0.008 | pictilisib -0.026 | [4] -0.024 | crizotinib -0.018 | [5] 0.144 | [6] -0.088 | duvelisib 0.029 | gandotinib -0.029 | tozasertib 0.087 | [7] 0.072 | doramapimod -0.027 | ispinesib 0.048
